Like-named read-outs stand apart in the source and are kept apart here.
How the values were obtained:
[1] = system: T1, NIM1; conditions: concentration: 1 μM, replicates: in singlicate; n = 1
T1 construct: gene MGC42105

[2] = system: NLK; conditions: concentration: 1 μM, replicates: in singlicate; n = 1
[3] = system: T2, OSR1; conditions: concentration: 1 μM, replicates: in singlicate; n = 1
T2 construct: gene OXSR1

[4] = system: PAK1; conditions: concentration: 1 μM, replicates: in singlicate; n = 1
[5] = system: PAK2; conditions: concentration: 1 μM, replicates: in singlicate; n = 1
[6] = system: PAK3; conditions: concentration: 1 μM, replicates: in singlicate; n = 1
[7] = system: PAK4; conditions: n = 1
[8] = system: PAK6; conditions: n = 1
[9] = system: PAK7; conditions: concentration: 1 μM, replicates: in singlicate; n = 1
[10] = system: T3, PCTK1; conditions: concentration: 1 μM, replicates: in singlicate; n = 1
T3 construct: gene CDK16

[11] = concentration: 1 μM, replicates: in singlicate
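Note: KINOMEscan kinase panel screen.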

Row | Compound | %Inh [1] | %Inh [2] | %Inh [3] | %Inh [4] | %Inh [5] | %Inh [6] | %Inh [7, 11] | %Inh [8, 11] | %Inh [9] | %Inh [10] | %Inh ([7]; 1 µM) | %Inh ([8]; 1 µM)
1 | Cl.Cl.NCC(C(=O)Nc1cc(Br)c(-c2ccnc3[nH]ccc23)s1)c1ccccc1 (centres unmarked) [GSK1269851] | 11% | 0% | 36% | 17% | 32% | 27% | 0% | 0% | 51% | 11% |  | 
2 | CC(=O)N1CCN(c2ccc(Nc3nccc(-c4sc(C(C)C)nc4-c4cccc(NS(=O)(=O)c5cccc(Cl)c5)c4)n3)cn2)CC1 [GSK1660437] | 0% | 91.8% | 5% | 72% | 90.1% | 57% | 0% | 0% | 0% | 98.6% |  | 
3 | Cc1ccc(F)c(C(=O)Nc2cccc(-c3nn4ccccc4c3-c3ccnc(Nc4cccc(F)c4)n3)c2)c1F [GSK361061] | 0% | 77% | 100% | 4% | 21% | 42% | 3% | 0% | 14% | 0% |  | 
4 | CC(C)(C)c1ccc2nccc(Nc3cccc(O)c3)c2c1 [GW856795] | 30% | 0% | 0% | 0% | 0% | 0% | 23% | 0% | 2% | 0% |  | 
5 | COc1cccc(NC(=O)NC2CCN(c3ccnc(Nc4cc(OC)c(OC)c(OC)c4)n3)C2)c1 (centres unmarked) [GSK1379763] | 15% | 63% | 0% | 0% | 0% | 0% | 0% | 16% | 0% | 6% |  | 
6 | Cc1cccc(Nc2nc(N[C@H]3CCNC3)ncc2C(N)=O)c1.Cl [GSK2197149] | 11% | 0% | 18% | 38% | 70% | 66% | 95.8% | 78% | 98% | 14% |  | 
7 | O=C(Nc1cccc(-c2nn3ccccc3c2-c2ccnc(Nc3cccc(F)c3)n2)c1)c1c(F)ccc(F)c1Cl [GSK357952] | 7% | 46% | 2% | 0% | 2% | 16% | 0% | 0% | 15% | 0% |  | 
8 | COCCOCCOc1cc2ncc3c4ccc(C#N)cc4[nH]c3c2cc1OC | 48% | 19% | 0% | 18% | 22% | 21% | 19% | 10% | 1% | 0% |  | 
9 | Cn1cc(-c2[nH]c3cc(NC(=O)[C@H](N)C4CCCCC4)cc4c3c2C=NNC4=O)cn1 | 96.8% | 0% | 17% | 27% | 25% | 83% | 99.5% | 99.2% | 97.9% | 8% |  | 
10 | Cc1ccc(C(=O)N2CC[C@@H](O)C2)cc1-n1c(C)cc(OCc2ccc(F)cc2F)c(Br)c1=O | 0% | 4% | 0% | 0% | 0% | 0% | 0% | 0% | 0% | 0% |  | 
11 | Fc1ccc(-c2ncn(C3CCNCC3)c2-c2ccnc(Oc3ccc(-c4ccccc4)cc3)n2)cc1 [SB-245391] | 42% | 52% | 36% | 25% | 18% | 22% | 14% | 25% | 0% | 16% |  | 
12 | O=C(Nc1cccc(-c2nn3ncccc3c2-c2ccnc(Nc3ccccc3)n2)c1)c1c(F)cccc1F [GSK198271] | 4% | 95.1% | 16% | 24% | 16% | 31% | 0% | 1% | 0% | 10% |  | 
13 | Nc1ncc(-c2ccc3nccc(-c4ccncc4)c3c2)cc1S(=O)(=O)N1CCOCC1 [GSK1627798] | 0% | 0% | 0% | 9% | 20% | 5% | 0% | 0% | 0% | 3% |  | 
14 | COc1ccc(CNC(=O)NC2CCN(c3ccnc(Nc4ccc(F)cc4)n3)CC2)cc1 [GSK1379788] | 8% | 0% | 0% | 0% | 0% | 6% | 0% | 0% | 2% | 0% |  | 
15 | O=C(Nc1n[nH]c2nc(-c3ccc(O)cc3)ccc12)C1CC1 [SB-710363] | 0% | 92.1% | 0% | 0% | 72% | 0% | 0% | 0% | 11% | 61% |  | 
16 | COC(=O)Nc1nc2cc(Oc3ccc(NC(=O)Nc4cc(C(F)(F)F)ccc4F)cn3)ccc2[nH]1.Cl.Cl [GW681170] | 27% | 30% | 0% | 0% | 0% | 9% | 0% | 0% | 0% | 0% |  | 
17 | CN(c1ccc(NC(=O)Nc2cc(C(F)(F)F)ccc2F)cc1)c1ccnc(Nc2ccc(S(N)(=O)=O)cc2)n1 [GW809893] | 0% | 78% | 6% | 2% | 11% | 23% | 2% | 10% | 0% | 69% |  | 
18 | COc1ccc(-c2coc3ccc(-c4nnc(SCc5ccc(OC)c(C(F)(F)F)c5)o4)cc23)cc1 | 0% | 10% | 3% | 0% | 3% | 22% | 1% | 17% | 3% | 0% |  | 
19 | Cl.c1ccc(-c2ccc3c(Nc4ccc5[nH]ncc5c4)ccnc3c2)nc1 [GW440137] | 14% | 28% | 5% | 10% | 0% | 0% | 0% | 3% | 0% | 2% |  | 
20 | COc1ccc(Nc2nccc(NCCNC(=O)c3cc4ccccc4s3)n2)cc1 [GSK1379896] | 4% | 49% | 10% | 7% | 0% | 2% | 0% | 1% | 0% | 1% |  | 
21 | O=c1[nH]cc(-c2ccc(N3CCOCC3)cc2)c2sc(-c3cn[nH]c3)cc12 [GSK2276055] | 30% | 0% | 1% | 8% | 26% | 0% | 0% | 17% | 31% | 4% |  | 
22 | O=C(O)C(F)(F)F.O=C(O)C(F)(F)F.O=c1[nH]ccc2nc(N[C@@H]3CCCNC3)nc(Nc3ccc(S(=O)(=O)N4CCOCC4)cc3)c12 [GSK2177277] | 95.7% | 0% | 92.1% | 99.9% | 99.3% | 100% | 99.6% | 97.9% | 99.9% | 99.9% |  | 
23 | COc1cc(Nc2nccc(-c3c(-c4cccc(NC(=O)c5c(F)cccc5F)c4)nn4ncccc34)n2)cc(OC)c1OC [GSK327238] | 0% | 82% | 19% | 70% | 9% | 36% | 0% | 11% | 41% | 11% |  | 
24 | COc1ccc(Nc2nccc(N3CCC(NC(=O)Nc4cccc(OC)c4)C3)n2)cc1 (centres unmarked) [GSK1379742] | 22% | 0% | 0% | 44% | 27% | 0% | 0% | 0% | 0% | 4% |  | 
25 | Cl.Cl.NCC(NCc1ccc(-c2ccnc3[nH]ccc23)s1)c1ccccc1 (centres unmarked) [GSK1321565] | 0% | 8% | 10% | 0% | 0% | 69% | 0% | 2% | 0% | 0% |  | 
26 | c1ccc(-c2n[nH]cc2Nc2ccnc3ccccc23)nc1 [GW694077] | 25% | 53% | 7% | 6% | 50% | 1% | 20% | 0% | 2% | 4% |  | 
27 | Nc1ncnc2c1nc(-c1ccccc1)n2-c1ccccc1 [SKF-97293] | 66% | 0% | 39% | 29% | 56% | 27% | 16% | 8% | 0% | 9% |  | 
28 | CNC(=O)c1ccccc1Nc1nc(Nc2ccc(N3CCOCC3)cc2)ncc1Cl.Cl [GSK1576028] | 41% | 26% | 35% | 71% | 61% | 100% | 78% | 66% | 83% | 11% |  | 
29 | CCn1c(-c2nonc2N)nc2c(C#CC(C)(C)O)ncc(OCCCCN)c21.O=C(O)C(F)(F)F.O=C(O)C(F)(F)F [GSK507274] | 29% | 0% | 40% | 81% | 88% | 49% |  |  | 99% | 8% | 98.1% | 89%

Reference: paper PMC5540273 (PLoS ONE, 2017)
